Data from PubChem BioAssay (NCATS).
Records with an inconclusive call do not appear. Values without a mark were called inactive. The source made the active and inactive calls. The call rests on the fitted dose curve; in most records, active means well fitted cell-killing curve with a large enough effect; inconclusive means small, poorly fitted or top-dose-only effect, or effect the other way; inactive means no such curve, though single readings can be large or run the other way.

What was measured:
[1] = Quantitative High-Throughput drug screen in 47 multiple myeloma cell lines against the NCATS MIPE library collection: OPM1_PLB cell viability assay (AID 1918989); further: nearly all actives have a fitted effect of over 40% in size; further: potency means the concentration at half of the fitted maximal effect
How it was run: (§1)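 Inhibition of viability over 48 h was scored by ATP content (CellTiter-Glo) in 500-cell wells. Zero and full viability were defined by media-only and DMSO-only wells.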

[2] = Quantitative High-Throughput drug screen in 47 multiple myeloma cell lines against the NCATS MIPE library collection: XG6_PLB cell viability assay (AID 1919865); further: nearly all actives have a fitted effect of over 40% in size; further: potency means the concentration at half of the fitted maximal effect
How it was run: as §1

[3] = Quantitative High-Throughput drug screen in 47 multiple myeloma cell lines against the NCATS MIPE library collection: XG1_PLB cell viability assay (AID 1919866); further: nearly all actives have a fitted effect of over 35% in size; further: potency means the concentration at half of the fitted maximal effect
How it was run: as §1

[4] = Quantitative High-Throughput drug screen in 47 multiple myeloma cell lines against the NCATS MIPE library collection: VP6_DJ cell viability assay (AID 1919867); further: nearly all actives have a fitted effect of over 40% in size; further: potency means the concentration at half of the fitted maximal effect
How it was run: as §1

[5] = Quantitative High-Throughput drug screen in 47 multiple myeloma cell lines against the NCATS MIPE library collection: UTMC2_PLB cell viability assay (AID 1919868); details: CellTiter-Glo ATP luminescence, 48 h; viability (% of DMSO control): at 45.8 µM (top of the series); further: nearly all actives have a fitted effect of over 55% in size; further: potency means the concentration at half of the fitted maximal effect;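 on viability (% of DMSO control): 100% = DMSO-only wells and 0% = media-only wells without cells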
How it was run: as §1

[6] = Quantitative High-Throughput drug screen in 47 multiple myeloma cell lines against the NCATS MIPE library collection: PE2_PLB cell viability assay (AID 1919869); further: nearly all actives have a fitted effect of over 35% in size; further: potency means the concentration at half of the fitted maximal effect
How it was run: as §1

[7] = Quantitative High-Throughput drug screen in 47 multiple myeloma cell lines against the NCATS MIPE library collection: SKMM1_PLB cell viability assay (AID 1919863); details: SKMM1 myeloma viability, CellTiter-Glo ATP, 48 h; viability: active compounds read low; further: nearly all actives have a fitted effect of over 35% in size
How it was run: as §1

[8] = Quantitative High-Throughput drug screen in 47 multiple myeloma cell lines against the NCATS MIPE library collection: U266_ATCC cell viability assay (AID 1919864); further: nearly all actives have a fitted effect of over 35% in size; further: potency means the concentration at half of the fitted maximal effect;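 on viability (% of DMSO control): 0% = media-only wells without cells and 100% = DMSO-only wells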
How it was run: as §1

SMILES | Potency [1] | Potency [2] | Potency [3] | Potency [4] | Potency [5] | Potency [6] | viability [7] | Potency [8]
CNC(=O)c1cc(Oc2ccc(NC(=O)Nc3ccc(Cl)c(C(F)(F)F)c3)c(F)c2)ccn1 | inactive | 0.935 µM (active) | 2.64 µM (active) | 2.96 µM (active) | 3.72 µM (active) | 3.32 µM (active) | – | –
O=C(Nc1cccc2c(=O)cc(-c3nn[nH]n3)oc12)c1ccc(OCCCCc2ccccc2)cc1 | 18.7 µM (active) | 26.4 µM (active) | 26.4 µM (active) | – | – | 26.4 µM (active) | – | –
O=C(O)C1=NC(C(=O)O)CC(C=CN2c3cc(O)c(OC4OC(CO)C(O)C(O)C4O)cc3CC2C(=O)O)=C1 (centres undefined) | inactive | – | inactive | – | – | inactive | 117% | –
CC[C@@H]([C@H](C)O)n1ncn(-c2ccc(N3CCN(c4ccc(OCC5CO[C@@](Cn6cncn6)(c6ccc(F)cc6F)C5)cc4)CC3)cc2)c1=O (some centres undefined) | inactive | 20.9 µM (active) | – | 23.5 µM (active) | – | 10.5 µM (active) | – | inactive
C[C@H]1O[C@@H](n2cc(F)c(=O)[nH]c2=O)[C@H](O)[C@H]1O | 11.8 µM (active) | inactive | – | 0.59 µM (active) | – | 1.87 µM (active) | – | –
CN1CCC[C@H]1CCO[C@](C)(c1ccccc1)c1ccc(Cl)cc1 | 26.4 µM (active) | 18.7 µM (active) | 18.7 µM (active) | 18.7 µM (active) | 14.8 µM (active) | – | 84.5% | –
COc1ccc(CCC(=O)Nc2nc3ccc(Cl)cc3s2)cc1OC | inactive | 23.5 µM (active) | 16.6 µM (active) | – | – | 23.5 µM (active) | – | 16.6 µM (active)
NC[C@H]1O[C@H](O[C@@H]2[C@@H](O)[C@@H](O[C@H]3O[C@H](CO)[C@@H](O)[C@H](N)[C@@H]3O)[C@H](N)C[C@@H]2N)[C@H](O)[C@@H](O)[C@H]1O | inactive | inactive | – | 16.6 µM (active) | – | inactive | 120% | –
CC(C)N(CCCNC(=O)Nc1ccc(C(C)(C)C)cc1)C[C@H]1O[C@@H](n2cc(Br)c3c(N)ncnc32)[C@H](O)[C@H]1O | 23.5 µM (active) | 20.9 µM (active) | 23.5 µM (active) | – | – | – | – | 20.9 µM (active)
Cc1csc(-c2nnc(Nc3ccc(Oc4ncccc4-c4ccnc(N)n4)cc3)c3ccccc23)c1 | 18.7 µM (active) | – | 0.469 µM (active) | – | – | – | – | 23.5 µM (active)
Cc1ccc2c(c1)C(=O)[C@]1(O)CCN(c3ccccc3)C1=N2 | inactive | inactive | inactive | – | 4.69 µM (active) | inactive | – | –
CCCCC(C)(C)[C@H](O)C=C[C@H]1[C@H](O)CC(=O)[C@H]1CC=CCCCC(=O)O | 18.7 µM (active) | 23.5 µM (active) | – | – | – | – | – | 13.2 µM (active)
CN1CCN2c3ncccc3Cc3ccccc3C2C1 (centres undefined) | inactive | inactive | – | inactive | inactive | inactive | – | –
CN[C@@H](C)[C@H]1[C@H](O)C[C@@]2(C)[C@@H]3CC[C@H]4C(C)(C)[C@@H](NC)CC[C@@]45C[C@@]35CC[C@]12C | inactive | 23.5 µM (active) | – | – | – | inactive | – | inactive
OCCn1cc(-c2ccc3c(c2)CCC3=NO)c(-c2ccncc2)n1 | inactive | 13.2 µM (active) | – | 16.6 µM (active) | – | – | – | 23.5 µM (active)
CCN1C[C@H](C)n2c(c(O)c3c(=O)n(Cc4ccc(F)c(Cl)c4)nc(C(=O)NC)c32)C1=O | inactive | inactive | – | – | – | inactive | – | inactive
C[C@]12CC[C@@H]3c4ccc(O)cc4CC[C@H]3[C@H]1[C@@H](O)[C@@H](O)[C@H]2O | inactive | 14.8 µM (active) | 14.8 µM (active) | inactive | – | inactive | – | –
OC[C@H]1O[C@@H](OCCc2ccc(O)cc2)[C@H](O)[C@@H](O)[C@H]1O | 29.6 µM (active) | 5.9 µM (active) | – | 0.662 µM (active) | – | inactive | – | 20.9 µM (active)
C#C[C@]1(O)CC[C@H]2[C@H]3CCc4cc(OC)ccc4[C@H]3CC[C@@]21C | 16.6 µM (active) | 16.6 µM (active) | 14.8 µM (active) | 16.6 µM (active) | – | – | – | –
CS(=O)(=O)c1ccc(C2=C(c3ccccc3)C(=O)OC2)cc1 | inactive | inactive | – | – | – | – | 152% | –
O=C(c1ccc(C(=O)N2CCC(N3CCCC3)CC2)c(Nc2ccccc2)c1)N1CCC(N2CCCC2)CC1 | inactive | inactive | inactive | – | inactive | inactive | – | inactive
